# Records with an inconclusive call do not appear. Calls of active or inactive are those of the source. Calls follow the shape of the dose curve; as a rule, active = well fitted cell-killing curve with a large enough effect in the repeat runs; inconclusive = weak or mixed curves; inactive = no such curve, though single readings can be large or run the other way.
# Assay: qHTS assay to identify small molecule antagonists of the peroxisome proliferator-activated receptor delta (PPARd) signaling pathway - cell viability counter screen (AID 743213); also: nearly all actives have a fitted effect of over 50% in size
# Conditions: PPARd-bla HEK293H viability, CellTiter-Glo luminescence, 17 h; series mostly up to 62 µM
# Excerpt: U.S. Tox21 Program National Center for Advancing Translational Sciences [NCATS] NIH Chemical Genomics Center [NCGC] U.S. Environmental Protection Agency [EPA] National Institutes of Environmental Health Sciences [NIEHS] National Toxicology Program [NTP] U.S. Food and Drug Administration [FDA] Tox21 Assay Overview: The peroxisome proliferator-activated receptors (PPARs) are lipid-activated transcription factors of the nuclear receptor superfamily with three distinct subtypes namely PPAR alpha, PPAR delta (PPARd) and PPAR gamma. All these subtypes heterodimerizes with Retinoid X receptor (RXR) and have different physiological functions. […] To identify the compounds that inhibit PPAR-delta signaling, GeneBLAzer PPAR delta UAS-bla HEK293H cell line (Invitrogen, Carlsbad, CA, USA) containing a beta-lactamase reporter gene under the control of an Upstream Activator Sequence (UAS) was used to screen the Tox21 compound library. The cytotoxicity of the Tox21 compound library against the PPARd-bla cell line was tested in parallel by measuring the cell viability using CellTiter-Glo assay (Promega, Madison, WI) in the same wells.
# Tox21 Assay Protocol Summary: PPARd-bla cells were dispensed at 3000 cells/5uL/well in 1536-well black wall/clear bottom plates using a Multidrop Combi (Thermo Fisher Scientific, Waltham, MA) dispenser. After the assay plates were incubated at 37 C and 5% CO2 for 5 h, 23 nL of compounds dissolved in DMSO, positive controls or DMSO only was transferred to the assay plate by a Pintool station (Kalypsys, San Diego, CA), followed by addition of 1ul L165041 (300 nM, final concentration in the wells). The assay plates were incubated at 37 C for 17 h, and then 1 uL of LiveBLAzerTM B/G FRET substrate was added using a Bioraptr Flying Reagent Dispenser (FRD) workstation (Beckman Coulter, Indianapolis, IN, USA). The assay plates were incubated at room temperature for 2 h and fluorescence intensity was measured by an Envision plate reader (PerkinElmer, Shelton, CT). For cell viability readout that measures cytotoxicity, 3 ul/well of CellTiter-Glo reagent was added into the assay plates using a Bioraptr FRD. After 30 min incubation at room temperature, the luminescence intensity in the plates was measured using a ViewLux plate reader (PerkinElmer).
row,Structure (SMILES),outcome
1,CCN1CN(CC)CN(CC)C1,inactive
2,Cn1c(=O)c2c(ncn2CC2OCCO2)n(C)c1=O,inactive
3,CC(=O)N1CCN(c2ccc(O)cc2)CC1,inactive
4,CC(C)(CO)[C@@H](O)C(=O)NCCCO,inactive
5,CC(C)C(=O)c1ccccc1,inactive
6,CO[Si](CCCCl)(OC)OC,inactive
7,CCCCCCCCCOCC1CO1 (stereo not given),inactive
8,CCCCCCCCOC(C)=O,inactive
9,CCCCCCCC/C=C\CCCCCCCC(=O)OC[C@@H](O)[C@H]1OC[C@H](O)[C@H]1O,inactive
10,CC1=CC[C@H](CC=O)C1(C)C,inactive
11,CN(C)CCOCCN(C)CCO,inactive
12,C=CCOCC(O)CCl (stereo not given),inactive
13,Nc1ccc(S(=O)(=O)Nc2ccccn2)cc1,inactive
14,Cc1ccc(S(=O)(=O)NC(=O)NC2CCCCCCC2)cc1,inactive
15,CC(=O)OCC(=O)[C@@]1(O)[C@H](OC(C)=O)C[C@H]2[C@@H]3CCC4=CC(=O)C=C[C@]4(C)[C@@]3(F)[C@@H](O)C[C@@]21C,inactive
16,Cc1ccccc1C,inactive
17,O=C(O)c1c(Cl)ccc(Cl)c1Cl,inactive
18,CN=C(NC#N)NCCSCc1csc(N=C(N)N)n1,inactive
19,CCN(CC)C(=O)C1CN2CCc3cc(OC)c(OC)cc3C2CC1OC(C)=O (stereo not given),inactive
20,CCOc1ccc(NC(=O)OC(C)C)cc1OCC,inactive

row,Structure (SMILES),outcome
1,COc1ccc(/C=N/NC(=O)c2ccncc2)cc1OC,inactive
2,O=C(O)c1ccc(OCCN2CCCCC2)cc1,inactive
3,CCCCCCCCCCCCC1CO1 (stereo not given),inactive
4,NC(Cc1c[nH]c2ccccc12)C(=O)O (stereo not given),inactive
5,CCCCOC(=O)C(=O)OCCCC,inactive
6,CCC(C)(C)C1CCC(=O)CC1,inactive
7,CCCCC(CC)COC(=O)c1ccccc1 (stereo not given),inactive
8,CC(C)CCCCCCOC(=O)C1CCCCC1C(=O)OCCCCCCC(C)C (stereo not given),inactive
9,NS(=O)(=O)c1cc2c(cc1Cl)NC(C(Cl)Cl)NS2(=O)=O (stereo not given),inactive
10,CC(C)=CC(C)(C)C,inactive
11,CC(C)COC(=O)COc1ccc(Cl)cc1Cl,inactive
12,CCOC(=O)CCc1ccccc1,inactive
13,Cc1nc(C)nc(N2C[C@@H](C)N(c3ccnc([C@@H](C)O)n3)[C@@H](C)C2)n1,inactive
14,F[Si-2](F)(F)(F)(F)F,inactive
15,NCCc1ccn[nH]1,inactive
16,CO[Si](CCCS)(OC)OC,inactive
17,CCCOCCOCCOCCO,inactive
18,CCCCC(CC)CNC(=O)CC(C)OC(=O)CCC(=O)O (stereo not given),inactive
19,Cc1nc2n(c(=O)c1CCN1CCC(C(=O)c3ccc(F)cc3)CC1)CCS2,inactive
20,NS(=O)(=O)c1cc2c(cc1Cl)NC(CC1CCCC1)NS2(=O)=O (stereo not given),inactive

# — PubChem BioAssay (Tox21)
